Targets with a hit are over-represented here; the source holds about 8,800 in all. About 0.5% of all pairs of compound and target were hits. A number with no mark means an inactive call.

What all share (experiment): log2 fold change, soluble protein after heating vs DMSO (PISA); higher = thermal stabilisation; K562 lysate, 10 uM; active = over 0.2 and 3.5 SD of the protein, either way, in both replicates (recomputed)
Compound in assay [1]: NCC(=O)Nc1ccc(-n2nc(C(F)(F)F)cc2-c2ccc3c(ccc4ccccc43)c2)cc1
Summed up:
(§1)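 Thermal stability, expressed as log-two fold change relative to solvent controls, is given from duplicates. Crude K562 extract in PBS pH 7.4 with 1 mM MgCl2, at 1 mg/mL protein, was treated with 10 μM compound for 30 min and heated in aliquots for 3 min across 48°C-58°C. After pooling, adjustment to 0.5% NP-40 at 4°C and centrifugation at 21,000xg for 90 min, supernatant protein was measured by TMTpro 16plex LC-MS/MS with channel sums equalised.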

Compound in assay [2]: O=C(CCCCCCC(=O)Nc1ccccc1)NO [vorinostat]
Summed up:
as §1

Compound in assay [3]: O=C(O)c1ccc2c(c1)nc(Nc1cccc(Cl)c1)c1ccncc12 [silmitasertib]
Summed up: as §1

Compound in assay [4]: O=C1NC(=O)C(c2cnc3ccccn23)=C1c1cn2c3c(cc(F)cc13)CN(C(=O)N1CCCCC1)CC2
The procedure, abridged: as §1

Compound in assay [5]: c1cn2cc(-c3ccc4cn[nH]c4c3)nc(Nc3ccc(N4CCOCC4)cc3)c2n1 [entospletinib]
Summed up:
as §1

Chain of UniProt P52948 (P52948 whole entry, looked up): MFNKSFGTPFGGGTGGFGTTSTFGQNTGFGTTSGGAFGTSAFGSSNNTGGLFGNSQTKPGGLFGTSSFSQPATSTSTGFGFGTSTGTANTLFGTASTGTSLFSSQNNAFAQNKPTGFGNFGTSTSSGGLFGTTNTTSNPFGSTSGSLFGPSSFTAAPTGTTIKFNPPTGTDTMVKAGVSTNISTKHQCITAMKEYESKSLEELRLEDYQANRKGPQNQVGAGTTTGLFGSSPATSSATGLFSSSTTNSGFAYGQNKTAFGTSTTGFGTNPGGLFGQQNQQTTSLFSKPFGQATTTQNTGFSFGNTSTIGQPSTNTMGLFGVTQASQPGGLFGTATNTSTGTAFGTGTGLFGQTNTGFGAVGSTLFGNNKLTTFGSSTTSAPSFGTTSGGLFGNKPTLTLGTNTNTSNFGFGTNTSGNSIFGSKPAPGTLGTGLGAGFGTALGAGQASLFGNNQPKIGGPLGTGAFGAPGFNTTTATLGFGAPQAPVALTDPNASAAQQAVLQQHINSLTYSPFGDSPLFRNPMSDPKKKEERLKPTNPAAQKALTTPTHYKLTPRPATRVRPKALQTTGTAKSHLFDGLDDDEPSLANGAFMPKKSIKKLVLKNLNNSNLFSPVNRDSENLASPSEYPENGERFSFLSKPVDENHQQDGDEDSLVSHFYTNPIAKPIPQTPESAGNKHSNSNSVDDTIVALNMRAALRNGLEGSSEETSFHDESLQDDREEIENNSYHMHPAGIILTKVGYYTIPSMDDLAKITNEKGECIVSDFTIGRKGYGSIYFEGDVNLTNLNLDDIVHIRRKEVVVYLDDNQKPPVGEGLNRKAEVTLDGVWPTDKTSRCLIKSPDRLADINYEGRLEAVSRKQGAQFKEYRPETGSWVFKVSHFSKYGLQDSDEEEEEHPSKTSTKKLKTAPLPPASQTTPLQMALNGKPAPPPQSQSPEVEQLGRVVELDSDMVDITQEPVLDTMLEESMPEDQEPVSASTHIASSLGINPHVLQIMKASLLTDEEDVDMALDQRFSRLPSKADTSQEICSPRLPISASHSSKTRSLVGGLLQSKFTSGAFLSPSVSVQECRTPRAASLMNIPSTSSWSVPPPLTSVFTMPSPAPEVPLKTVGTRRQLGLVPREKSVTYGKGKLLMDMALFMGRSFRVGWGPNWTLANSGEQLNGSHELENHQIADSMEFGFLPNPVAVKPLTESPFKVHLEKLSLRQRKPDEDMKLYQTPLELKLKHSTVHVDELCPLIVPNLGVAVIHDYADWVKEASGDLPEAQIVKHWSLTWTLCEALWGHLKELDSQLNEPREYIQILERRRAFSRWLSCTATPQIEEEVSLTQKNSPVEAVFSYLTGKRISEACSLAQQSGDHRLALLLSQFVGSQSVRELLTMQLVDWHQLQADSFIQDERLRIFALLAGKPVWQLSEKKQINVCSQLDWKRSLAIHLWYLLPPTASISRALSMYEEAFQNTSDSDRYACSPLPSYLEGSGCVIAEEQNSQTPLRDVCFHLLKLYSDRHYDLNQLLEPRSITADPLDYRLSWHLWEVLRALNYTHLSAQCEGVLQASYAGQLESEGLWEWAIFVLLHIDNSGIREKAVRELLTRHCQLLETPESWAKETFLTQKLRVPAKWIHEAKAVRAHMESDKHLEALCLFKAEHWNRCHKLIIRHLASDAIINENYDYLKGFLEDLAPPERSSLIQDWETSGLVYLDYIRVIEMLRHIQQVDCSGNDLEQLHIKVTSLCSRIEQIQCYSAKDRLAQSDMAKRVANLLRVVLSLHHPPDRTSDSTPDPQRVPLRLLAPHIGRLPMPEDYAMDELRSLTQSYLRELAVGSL
Chain of UniProt Q8IVI9 (Q8IVI9 whole entry, looked up): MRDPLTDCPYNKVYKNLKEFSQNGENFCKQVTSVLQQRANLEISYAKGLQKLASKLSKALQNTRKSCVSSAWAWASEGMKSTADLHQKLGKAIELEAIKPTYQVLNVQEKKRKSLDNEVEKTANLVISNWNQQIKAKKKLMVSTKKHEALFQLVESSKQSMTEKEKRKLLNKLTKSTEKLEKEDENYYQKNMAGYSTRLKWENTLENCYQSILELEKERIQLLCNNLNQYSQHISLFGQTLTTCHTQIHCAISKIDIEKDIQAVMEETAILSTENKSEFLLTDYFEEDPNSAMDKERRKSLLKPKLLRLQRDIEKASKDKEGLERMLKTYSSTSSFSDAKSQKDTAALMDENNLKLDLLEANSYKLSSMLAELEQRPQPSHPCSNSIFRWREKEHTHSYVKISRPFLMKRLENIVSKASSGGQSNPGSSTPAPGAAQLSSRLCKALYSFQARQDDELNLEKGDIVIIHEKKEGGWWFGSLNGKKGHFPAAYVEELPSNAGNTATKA
Chain of UniProt Q6N063 (Q6N063 whole entry, looked up): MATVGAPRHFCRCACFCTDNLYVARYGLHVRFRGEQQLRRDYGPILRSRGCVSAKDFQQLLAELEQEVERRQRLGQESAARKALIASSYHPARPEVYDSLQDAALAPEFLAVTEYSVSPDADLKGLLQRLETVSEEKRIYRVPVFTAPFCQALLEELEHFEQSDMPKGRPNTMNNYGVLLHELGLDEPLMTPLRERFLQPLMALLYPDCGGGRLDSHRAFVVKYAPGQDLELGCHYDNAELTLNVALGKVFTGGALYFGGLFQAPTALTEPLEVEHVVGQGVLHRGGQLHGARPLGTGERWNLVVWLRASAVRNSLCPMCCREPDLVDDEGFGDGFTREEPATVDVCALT
Chain of UniProt Q96IV0 (Q96IV0 whole entry, looked up): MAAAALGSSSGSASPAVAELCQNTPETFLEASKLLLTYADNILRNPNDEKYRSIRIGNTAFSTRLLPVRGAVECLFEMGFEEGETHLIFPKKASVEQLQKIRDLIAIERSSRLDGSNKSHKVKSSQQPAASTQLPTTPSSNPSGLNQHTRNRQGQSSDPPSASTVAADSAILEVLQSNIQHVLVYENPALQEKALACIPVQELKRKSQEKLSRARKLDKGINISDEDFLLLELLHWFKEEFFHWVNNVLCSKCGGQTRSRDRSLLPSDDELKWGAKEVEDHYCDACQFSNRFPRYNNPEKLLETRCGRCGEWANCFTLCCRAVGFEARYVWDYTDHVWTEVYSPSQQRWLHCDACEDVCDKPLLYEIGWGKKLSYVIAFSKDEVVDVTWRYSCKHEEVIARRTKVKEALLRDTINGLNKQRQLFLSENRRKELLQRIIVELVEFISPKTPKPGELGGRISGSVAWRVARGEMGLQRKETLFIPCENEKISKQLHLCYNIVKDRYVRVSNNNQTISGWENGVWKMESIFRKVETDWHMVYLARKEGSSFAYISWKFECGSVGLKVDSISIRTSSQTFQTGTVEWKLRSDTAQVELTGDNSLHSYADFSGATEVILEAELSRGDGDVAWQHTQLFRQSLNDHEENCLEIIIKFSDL
Chain of UniProt Q9NTK5 (Q9NTK5 whole entry, looked up): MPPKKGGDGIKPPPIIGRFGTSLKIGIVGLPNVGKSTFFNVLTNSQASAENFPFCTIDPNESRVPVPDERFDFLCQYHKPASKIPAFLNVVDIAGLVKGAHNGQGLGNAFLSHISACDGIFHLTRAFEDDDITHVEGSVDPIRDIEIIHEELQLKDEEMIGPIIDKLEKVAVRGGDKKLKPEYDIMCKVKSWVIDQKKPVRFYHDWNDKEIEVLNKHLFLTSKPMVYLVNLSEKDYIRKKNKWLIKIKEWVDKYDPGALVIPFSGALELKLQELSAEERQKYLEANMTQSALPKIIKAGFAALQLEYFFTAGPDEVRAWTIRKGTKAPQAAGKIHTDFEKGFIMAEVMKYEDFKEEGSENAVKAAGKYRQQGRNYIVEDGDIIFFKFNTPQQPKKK
Chain of UniProt Q9H857 (Q9H857 whole entry, looked up): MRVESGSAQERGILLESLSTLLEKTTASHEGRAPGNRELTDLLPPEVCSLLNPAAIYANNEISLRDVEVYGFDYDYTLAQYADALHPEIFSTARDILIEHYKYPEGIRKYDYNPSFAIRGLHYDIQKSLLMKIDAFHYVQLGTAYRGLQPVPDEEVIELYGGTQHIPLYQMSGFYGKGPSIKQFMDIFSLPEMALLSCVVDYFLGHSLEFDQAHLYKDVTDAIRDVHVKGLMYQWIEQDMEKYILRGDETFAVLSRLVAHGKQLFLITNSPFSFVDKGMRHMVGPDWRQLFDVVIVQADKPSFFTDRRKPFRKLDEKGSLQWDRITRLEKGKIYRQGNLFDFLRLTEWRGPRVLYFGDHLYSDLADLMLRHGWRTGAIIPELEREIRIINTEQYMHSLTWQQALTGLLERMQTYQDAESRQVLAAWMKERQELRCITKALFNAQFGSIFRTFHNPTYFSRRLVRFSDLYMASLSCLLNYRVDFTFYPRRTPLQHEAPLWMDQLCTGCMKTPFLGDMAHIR
Chain of UniProt Q9Y5N5 (Q9Y5N5 whole entry, looked up, one chain of several): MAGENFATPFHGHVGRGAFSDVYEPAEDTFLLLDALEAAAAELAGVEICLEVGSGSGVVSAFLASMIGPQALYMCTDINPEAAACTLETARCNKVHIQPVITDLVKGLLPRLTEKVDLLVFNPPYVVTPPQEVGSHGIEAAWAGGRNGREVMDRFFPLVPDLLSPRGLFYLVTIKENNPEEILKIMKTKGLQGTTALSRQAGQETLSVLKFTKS

On to N6AMT1 (UniProt Q9Y5N5), for which the log2 fold change was -0.043 in assay [1]; 0.076 in assay [2]; -0.025 in assay [3]; -0.007 in assay [4]; -0.011 in assay [5].

Regarding NGLY1 (UniProt Q96IV0), the log2 fold change in assay [1] was -0.014; in assay [2], -0.29 (active); in assay [3] it was 0.041; in assay [4], 0.018; in assay [5], 0.034.

Turning to NT5DC2 isoform 2 (UniProt Q9H857), the log2 fold change in assay [1] was 0.013; in assay [2], -0.272 (active); in assay [3] it was -0.019; in assay [4], 0; in assay [5] it was -0.013.

Consider MVB12A (UniProt Q96EY5), for which the log2 fold change was -0.002 in assay [1]; -0.812 (active) in assay [2]; -0.016 in assay [3]; 0.016 in assay [4]; 0.042 in assay [5].

NOSTRIN (UniProt Q8IVI9): the log2 fold change is -0.083 in assay [1]; -0.27 (active) in assay [2]; 0.028 in assay [3]; 0.019 in assay [4]; 0.018 in assay [5].

For the target OLA1 (UniProt Q9NTK5), the log2 fold change was 0.03 in assay [1]; -0.31 (active) in assay [2]; 0.041 in assay [3]; 0.004 in assay [4]; 0.043 in assay [5].

As to OGFOD2 (UniProt Q6N063), the log2 fold change in assay [1] was 0.023; in assay [2] it was -0.075; in assay [3] it was 0.038; in assay [4], 0.022; in assay [5] it was -0.001.

For the target NUP98 (UniProt P52948), the log2 fold change in assay [1] was 0.021; in assay [2] it was -0.231 (active); in assay [3] it was 0.001; in assay [4], 0.001; in assay [5], -0.012.

On to NUP210 (UniProt Q8TEM1), for which the log2 fold change in assay [1] is -0.006; in assay [2], 0.276 (active); in assay [3], 0.022; in assay [4] it was -0.013; in assay [5] it was -0.038.

The record behind these values is the supplement of paper PMC10849652.
